Source: PubChem
Hits are enriched below; roughly 19% of the tested compounds scored in any of these assays.
TDP1 cell noCPT: qHTS for Inhibitors of human tyrosyl-DNA phosphodiesterase 1 (TDP1): qHTS in cells in absence of CPT | AID 686978, 2013 | 15% of 420,000 active | Potency, µM (titrated, usually from 46.2 µM), for the others: top-dose activity change, negative = growth inhibition, actives largely listed as inhibitors | DT40 Tdp1-/- hTDP1 cells, no CPT, ATP luminescence, 48 h; further: nearly all actives have a fitted effect of over 55% in size
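Growth kinetics read by CellTiter-Glo luminescence after ≥48 hr at 37 °C. Cells: DT40 Tdp1-/- stably carrying human TDP1, 400 per well, compound exposure in the absence of CPT (DMSO vehicle).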
KB-V1 MDR tox: kills drug-selected multidrug resistant KB-V1 cells; KB-V1 MDR cells viability, CellTiter-Glo, 72 h; Potency, µM (top dose mostly 46.1 µM), actives largely listed as cytotoxic; 3.4% of 400,000 active; further: nearly all actives have a fitted effect of over 60% in size
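KB-V1 cells (P-gp-expressing MDR subline of KB-3-1) in phenol-red-free DMEM with 10% FBS were exposed to library compounds over a concentration series for 72 h at 37 degrees C. Viability read by CellTiter-Glo luminescence; concentration-effect curves fitted after normalization.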
HT1080 IDH1KD tx: HT-1080 IDH1 knockdown cell toxicity (counter line) | HT-1080 IDH1 knockdown viability, ATP luminescence, 48 h | Potency, µM (highest dose often 46.1 µM), for the others: at the highest dose activity, negative = toxicity, most hits filed as cytotoxic | 2% of 360,000 active | AID 686971;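 further: 0% = DMSO wells and -100% = cell-free medium wells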
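In this qHTS, HT-1080 cells depleted of IDH1 are exposed for 48 h at 37 °C to compound titrations. Toxicity is scored from CellTiter-Glo luminescence, with DMSO as full viability and medium alone as none.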
TDP1 cell CPT: DT40-hTDP1 cell growth loss with CPT; chicken DT40 Tdp1-/-;hTDP1 cells + 20 nM CPT, ATP luminescence, 48 h; Potency, µM (series often up to 46.2 µM), inactives show at the top dose activity change, negative = growth inhibition, most hits filed as inhibitors; 12% of 420,000 active; AID 686979; further: nearly all actives have a fitted effect of over 55% in size
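Cell growth measured by CellTiter-Glo luminescence after a minimum 48 h, 37 C compound exposure with 20 nM CPT in Tdp1-knockout DT40 cells stably expressing hTDP1, seeded 400/well; qHTS titration format.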
HT1080-NT tox: kills 2HG-producing HT-1080-NT fibrosarcoma cells; HT-1080-NT fibrosarcoma viability, CellTiter-Glo ATP luminescence, 48 h; 1.6% of 360,000 active; AID 686970; Potency, µM (top dose mostly 46.1 µM), without a hit: at the top dose activity, negative = less viability, most hits filed as cytotoxic;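 further: NT is the 2HG producing partner of a matched IDH1 knockdown line; 0% = DMSO-treated cells and -100% = media-only wells without cells; nearly all actives have a fitted effect of over 55% in size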
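Fibrosarcoma NT cells, 750 per well in 5% FBS RPMI, were exposed to compound for 48 hours. Viability: CellTiter-Glo luminescence.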
KB-3-1 tox: KB-3-1 parental cell cytotoxicity; Potency, µM (doses to about 46.1 µM), usual class: cytotoxic; KB-3-1 viability, CellTiter-Glo ATP luminescence, 72 h; 1.4% of 400,000 active; AID 1347075; further: nearly all actives have a fitted effect of over 60% in size
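Cells are dispensed, compounds pinned in, plates held at 37 °C for 72 h, then CellTiter-Glo is added and luminescence read after 10 minutes. Cell line: parental KB-3-1 in phenol-red-free DMEM, 10% FBS.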
The depositor's hits bear a star; [ ] = dose if it differs, or a comment. The call rests on the fitted dose curve; in most records, active means well fitted curve in the direction sought with a large enough effect; inconclusive means small, poorly fitted or top-dose-only effect, or another doubt; inactive means no such curve, though single readings can be large; an effect the other way counts as inactive or inconclusive. Unless noted, on the % scale 0 is the no-effect control and ±100 the full control effect; potency means the concentration at half of the fitted maximal effect.

What do the screens show for `CCOC(=O)C1CCN(CCC(=O)Nc2ccccc2OC)CC1`?
TDP1 cell noCPT: -4%; KB-V1 MDR tox: inactive; TDP1 cell CPT: -22%; KB-3-1 tox: inactive

How did CC(=O)c1ccc(S(=O)(=O)NCC(=O)NC(c2nc3ccccc3[nH]2)C(C)C)cc1 (stereo unspecified) do in these assays?
TDP1 cell noCPT: inconclusive; KB-V1 MDR tox: inconclusive; HT1080 IDH1KD tx: -1%; TDP1 cell CPT: inconclusive; HT1080-NT tox: -2%; KB-3-1 tox: inactive

What do the screens show for `CCOC(=O)c1ccc(S(=O)(=O)Nc2ccccc2-c2nnn(CC)n2)cc1`?
TDP1 cell noCPT: 9.2µM*; KB-V1 MDR tox: 16µM*; HT1080 IDH1KD tx: 4%; TDP1 cell CPT: 15µM*; HT1080-NT tox: 5%; KB-3-1 tox: inactive

Results for CCn1ccc2c(OCC(=O)Nc3ccccc3C(F)(F)F)cccc2c1=O ?
TDP1 cell noCPT: 21µM*; KB-V1 MDR tox: inconclusive; TDP1 cell CPT: 15µM*; KB-3-1 tox: inactive

What do the screens show for `Cc1cc(NC(=O)CSc2nnc(-c3cccc(Cl)c3)o2)no1`?
TDP1 cell noCPT: 16µM*; KB-V1 MDR tox: inactive; HT1080 IDH1KD tx: inconclusive; TDP1 cell CPT: inconclusive; HT1080-NT tox: inconclusive; KB-3-1 tox: inconclusive

What do the screens show for `CCCCOc1ccc(C2=CSC3=NCCN23)cc1[N+](=O)[O-]`?
TDP1 cell noCPT: 29µM*; KB-V1 MDR tox: inactive; HT1080 IDH1KD tx: -9%; TDP1 cell CPT: inconclusive; HT1080-NT tox: -1%; KB-3-1 tox: inactive

What do the screens show for `CCC(C(=O)NCc1ccco1)n1nc(C)c2c(C)n(-c3ccccc3)nc2c1=O` (stereo unspecified)?
TDP1 cell noCPT: -10%; KB-V1 MDR tox: inactive; HT1080 IDH1KD tx: -5%; TDP1 cell CPT: -15%; HT1080-NT tox: 0%; KB-3-1 tox: inactive

How did N#C[C@H]1C(O)C(O)c2ccccc2N1C(=O)c1ccccc1 (stereo partly specified) do in these assays?
TDP1 cell noCPT: -6%; KB-V1 MDR tox: inactive; HT1080 IDH1KD tx: 7%; TDP1 cell CPT: 6%; HT1080-NT tox: 8%; KB-3-1 tox: inactive

How did COc1cc(C(=O)N2CCN(Cc3ccccc3C(F)(F)F)CC2)cc(OC)c1OC do in these assays?
TDP1 cell noCPT: inconclusive; KB-V1 MDR tox: 15µM*; HT1080 IDH1KD tx: 13%; TDP1 cell CPT: inconclusive; HT1080-NT tox: 9%; KB-3-1 tox: inactive

How did COc1ccccc1-c1cccc(-c2nc(C(=O)N3CCCCC3)cc3c2[C@H](CCO)N(S(=O)C(C)(C)C)C3)c1 (stereo partly specified) do in these assays?
TDP1 cell noCPT: 18µM*; KB-V1 MDR tox: inconclusive; HT1080 IDH1KD tx: -8%; TDP1 cell CPT: 21µM*; HT1080-NT tox: -7%; KB-3-1 tox: inactive

How did CCN(C(=O)CN1C(=O)COc2ccc(S(=O)(=O)N3CCOCC3)cc21)c1cccc(C)c1 do in these assays?
TDP1 cell noCPT: 18µM*; TDP1 cell CPT: inconclusive

How did CN1N=C(N)c2cn(C3OC(COP(=O)(O)O)C(O)C3O)c3ncnc1c23 (stereo unspecified) do in these assays?
TDP1 cell noCPT: -27%; KB-V1 MDR tox: inconclusive; HT1080 IDH1KD tx: inconclusive; TDP1 cell CPT: inconclusive; HT1080-NT tox: -24%; KB-3-1 tox: 1.8µM*

Results for COC(=O)[C@]1(Cc2ccccc2)N[C@H](CN(C)C(C)=O)[C@@H]2C(=O)N(Cc3ccccc3)C(=O)[C@@H]21 ?
TDP1 cell noCPT: 4%; KB-V1 MDR tox: inactive; HT1080 IDH1KD tx: -2%; TDP1 cell CPT: -6%; HT1080-NT tox: -1%; KB-3-1 tox: inactive

What do the screens show for `COCCNS(=O)(=O)c1cc(C)c(C)cc1C`?
TDP1 cell noCPT: -20%; KB-V1 MDR tox: inactive; HT1080 IDH1KD tx: 20%; TDP1 cell CPT: inconclusive; HT1080-NT tox: 10%; KB-3-1 tox: inactive

How did Clc1ccccc1-c1nc2ccccc2c2nc3ccccc3n12 do in these assays?
TDP1 cell noCPT: 13µM*; KB-V1 MDR tox: 4.1µM*; HT1080 IDH1KD tx: 0%; TDP1 cell CPT: inconclusive; HT1080-NT tox: 6%; KB-3-1 tox: inconclusive

Results for COc1ccc(-c2cc3c(=O)n(CC(=O)Nc4ccc(Br)c(C)c4)ccn3n2)cc1OC ?
TDP1 cell noCPT: -30%; KB-V1 MDR tox: inactive; TDP1 cell CPT: -22%; KB-3-1 tox: inactive

Results for CC(C)(C)OC(=O)N1CCC(CC2CC(c3ccccc3)=NO2)(C(=O)NCc2ccccc2)CC1 (stereo unspecified) ?
TDP1 cell noCPT: inconclusive; KB-V1 MDR tox: inactive; HT1080 IDH1KD tx: 2%; TDP1 cell CPT: inconclusive; HT1080-NT tox: 2%; KB-3-1 tox: inactive

What do the screens show for `O=c1cc(-c2ccc(F)cc2)nc(SCc2nc(-c3cccc(C(F)(F)F)c3)no2)[nH]1`?
TDP1 cell noCPT: -11%; KB-V1 MDR tox: inactive; TDP1 cell CPT: -15%; KB-3-1 tox: inactive

How did C=Cc1ccc(Cn2c(C(=O)O)c(CNCc3ccccc3)c3ccc(C)cc32)cc1 do in these assays?
TDP1 cell noCPT: 4.6µM*; KB-V1 MDR tox: inactive; TDP1 cell CPT: 7.3µM*; KB-3-1 tox: inconclusive

How did COc1c(C)cc(C(O)c2ncc(-c3ccccc3C)[nH]2)cc1C (stereo unspecified) do in these assays?
TDP1 cell noCPT: inconclusive; KB-V1 MDR tox: inactive; HT1080 IDH1KD tx: -23%; TDP1 cell CPT: inconclusive; HT1080-NT tox: -30%; KB-3-1 tox: inactive

How did CC(C)N(C(=O)Nc1ccc2nsnc2c1)C(C)C do in these assays?
TDP1 cell noCPT: inconclusive; KB-V1 MDR tox: inconclusive; HT1080 IDH1KD tx: inconclusive; TDP1 cell CPT: inconclusive; HT1080-NT tox: 18µM*; KB-3-1 tox: inconclusive

Results for Cc1cc(NC(=O)CN2C(=O)S/C(=C\c3ccccc3)C2=O)no1 ?
TDP1 cell noCPT: -8%; KB-V1 MDR tox: inactive; HT1080 IDH1KD tx: -2%; TDP1 cell CPT: -12%; HT1080-NT tox: -1%; KB-3-1 tox: inactive

Results for CN(C)C1=NCCN1CC1CCCCCC1 ?
TDP1 cell noCPT: inconclusive; KB-V1 MDR tox: inactive; HT1080 IDH1KD tx: -1%; TDP1 cell CPT: -22%; HT1080-NT tox: 4%; KB-3-1 tox: inactive

What do the screens show for `O=C(Nc1ccccc1)Nc1nnc(-c2ccccc2)o1`?
TDP1 cell noCPT: inconclusive; KB-V1 MDR tox: inactive; HT1080 IDH1KD tx: 11%; TDP1 cell CPT: 29µM*; HT1080-NT tox: -5%; KB-3-1 tox: inactive

What do the screens show for `N#CC1=C(SCC(=O)Nc2ccccc2)NC(=O)CC1c1ccc(O)cc1` (stereo unspecified)?
TDP1 cell noCPT: inconclusive; KB-V1 MDR tox: inactive; HT1080 IDH1KD tx: -1%; TDP1 cell CPT: inconclusive; HT1080-NT tox: 0%; KB-3-1 tox: inactive

Results for O=C(CCNc1cccc(Cl)c1)c1cccs1 ?
TDP1 cell noCPT: 15µM*; KB-V1 MDR tox: inactive; HT1080 IDH1KD tx: inconclusive; TDP1 cell CPT: 10µM*; HT1080-NT tox: 0%; KB-3-1 tox: inconclusive
